Screening data: PubChem BioAssay, National Center for Advancing Translational Sciences (NCATS)
An excerpt weighted towards active compounds, which were near 5.5% of everything screened.
a7 integrin act: activators of alpha7 integrin expression for muscular dystrophy; alpha7betagal myoblasts, beta-gal FDG fluorescence, 48 h; AID 624291; actives 0.064% (n = 350,000); Potency, µM (top dose mostly 38.3 µM), inactives show at the top dose activation, hits mostly activators;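 note: 100% = response of the positive control SU9516; nearly all actives have a fitted effect of over 60% in size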
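alpha7betagal+/- myoblasts (passage 13, 250/well) treated 48 h at 37C with compounds at 1:260 dilution of DMSO stock. Lysed, then beta-galactosidase activity read as FDG fluorescence (ex 480/em 540) after 30 min, with pre-read for autofluorescence.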
Chronic BCR inh: blocks chronic active B-cell receptor signaling. ABC-DLBCL IkBa-CBG/CBR reporter, luminescence ratio, 4 h. actives 0.05% (n = 340,000). AID 493014. Potency, µM (doses to about 46.1 µM), without a hit: at the top dose activity change, negative = inhibition, actives largely listed as inhibitors; active = well fitted inhibition curve with a large enough effect in the signal ratio, with a control signal flat, not every such curve was filed as active; inconclusive = small, poorly fitted or top-dose-only effect, or effect the other way, or a change in a side signal; the % refers to the signal ratio;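 note: plate controls were basal doxycycline-induced cells for no effect and cells given 10 µM MG132 for full effect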
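Concentration-response series (up to 46 uM) were applied to TMD8 dual-reporter cells for 4 h at 37C with doxycycline. Green/red ratio, after filter-overlap correction, defined %Activity; red signal alone was normalised to basal cells and zero luminescence.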
RORgamma inh: inhibitors of mouse ROR gamma transcriptional activity. P51450. Drosophila S2 Gal4-RORgamma UAS-luciferase reporter, 20 h. Potency, µM (titrated, usually from 53.6 µM), inactives show top-dose activity change, negative = inhibition, hits mostly inhibitors. actives 5.4% (n = 310,000). AID 2551; note: % is set by controls: 0 for no effect and ±100 for the full control effect; nearly all actives have a fitted effect of over 60% in size
Target sequence (P51450 whole entry, looked up, the tested form may be a part): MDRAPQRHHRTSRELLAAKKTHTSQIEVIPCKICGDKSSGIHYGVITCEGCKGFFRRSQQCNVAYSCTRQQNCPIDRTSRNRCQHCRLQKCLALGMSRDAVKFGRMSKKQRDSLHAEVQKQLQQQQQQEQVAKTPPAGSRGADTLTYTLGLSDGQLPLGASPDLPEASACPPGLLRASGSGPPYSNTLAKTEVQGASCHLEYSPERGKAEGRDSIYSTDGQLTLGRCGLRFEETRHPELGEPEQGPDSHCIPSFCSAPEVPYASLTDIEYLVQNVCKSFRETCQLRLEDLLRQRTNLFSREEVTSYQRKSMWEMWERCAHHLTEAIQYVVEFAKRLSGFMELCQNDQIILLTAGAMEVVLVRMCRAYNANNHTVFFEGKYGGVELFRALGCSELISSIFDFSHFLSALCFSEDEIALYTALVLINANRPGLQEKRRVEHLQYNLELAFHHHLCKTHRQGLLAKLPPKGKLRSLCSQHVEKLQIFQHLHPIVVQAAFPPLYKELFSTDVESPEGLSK
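In this cell-based reporter format, copper sulfate (700 uM final) drives Gal4–ROR gamma fusion expression from a metallothionein promoter in Drosophila Schneider cells; compounds preincubated 1 hr, reporter read after 20 hr at ambient temperature.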
Mito fusion yeast: mitochondrial division inhibition or fusion activation | S. cerevisiae fusion-defective mutant growth rescue, CellTiterGlo 48 h | Potency, µM (doses to about 46.1 µM), for inactives: at the highest dose growth rescue (activation), actives largely listed as activators | actives 0.23% (n = 320,000) | AID 485298; note: % of control where 0% means no effect; nearly all actives have a fitted effect of over 45% in size
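Luminescent cell viability in 1536-well qHTS format served as the measure of rescued growth in ts fusion-mutant S. cerevisiae cultured on non-fermentable YPEG for 48 hours at 37C.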
Gal4-VP16 FLuc: inhibits Gal4-VP16 luciferase reporter, ROR gamma counter-screen; Drosophila S2 Gal4-VP16 UAS-luciferase, luminescence, 20 h; Potency, µM (titrated, usually from 53.6 µM), for inactives: top-dose activity, negative = inhibition, actives largely listed as inhibitors; actives 3.5% (n = 310,000); AID 2546;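 note: Gal4-VP16 expression switched on by copper sulfate through the metallothionein promoter; % is set by controls: 0 for no effect and ±100 for the full control effect; nearly all actives have a fitted effect of over 50% in size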
uPA surface inh: cell surface uPA generation inhibition. cell surface uPA generation assay, qHTS. Potency, µM (series often up to 38.3 µM), inactives show at the top dose activity change, negative = inhibition, most hits filed as inhibitors. actives 0.31% (n = 330,000). AID 540303; active = well fitted inhibition curve with a large enough effect; inconclusive = small, poorly fitted or top-dose-only effect; inactive = no such curve, though single readings can be large or run the other way; tested in mouse RAW 264.7 cells; note: % is set by controls: 0 for no effect and ±100 for the full control effect; nearly all actives have a fitted effect of over 55% in size
The depositor's hits bear a star; ? = inconclusive; · = no result shown; [ ] = remark or other dose. Unless noted, calls come from the whole dose curve; as a rule, active = well fitted curve in the direction sought with a large enough effect; inconclusive = small, poorly fitted or top-dose-only effect, or another doubt; inactive = no such curve, though single readings can be large; an effect the other way counts as inactive or inconclusive. Potency is the fitted concentration of half-maximal effect.

SMILES	a7 integrin act	Chronic BCR inh	RORgamma inh	Mito fusion yeast	Gal4-VP16 FLuc	uPA surface inh
CC(C)C[C@@H](NC(=O)[C@H](Cc1ccccc1)NC(=O)c1cnccn1)B(O)O	·	·	0.0079µM*	·	?	·
CCOc1ccccc1N=NC1C(=O)N(C(N)=S)N=C1C (stereo not given)	?	?	0.708µM*	-20.5%	1µM*	?
COc1ccc(-c2cn3cc(C(=O)NN)ccc3n2)cc1	?	?	?	-24.2%	10µM*	-13.4%
CCCS(=O)(=O)c1ncc(Cl)c(C(=O)Nc2ccc(S(=O)(=O)Nc3ncccn3)cc2)n1	-5.8%	5.1%	?	-25.0%	?	-3.4%
CC(=O)OCCCNc1cc(Sc2ccc(C)cc2)c2nonc2c1[N+](=O)[O-]	-14.0%	-0.6%	-41.2%	8.7%	?	-15.2%
O=C(NC1=NCCS1)c1ccc(Cl)c(Cl)c1	-20.4%	?	11.2µM*	-2.9%	?	-3.8%
COc1ccc(NS(=O)(=O)c2ccc(OC)c(N(C)S(=O)(=O)c3ccc(Cl)cc3)c2)cc1	-35.6%	?	?	4.6%	11.2µM*	-38.5%
COc1ccccc1N1CCN(c2nnc(-c3ccc(F)cc3)c3ccccc23)CC1	-9.2%	5.0%	-7.2%	1.9%	-10.6%	-3.6%
CCOc1cc(/C=N/N=C(\N)c2nonc2N)cc(Br)c1OCc1cccc2ccccc12	-10.4%	?	12.6µM*	0.6%	?	-0.6%
Cc1n[nH]c(=S)n1/N=C/c1ccc(OCc2ccc(Cl)cc2Cl)cc1	-14.5%	?	17.8µM*	-2.0%	11.2µM*	1.9%
CC(NC(=O)COC(=O)c1ccc([N+](=O)[O-])s1)c1ccccc1 (stereo not given)	17.1%	-0.3%	11.2µM*	4.7%	-25.2%	4.8%
COCC(=O)N1CCC2(CC1)CN(C(=O)Nc1ccc(OC)cc1)C2	·	·	-33.2%	·	11.8%	·
Cc1ccc(Cn2cccc2/C=C2/C(=N)N3C=CSC3=NC2=O)cc1	2.1%	-6.0%	12.6µM*	-4.8%	?	-1.8%
COc1cc(OC)cc(C(=O)Oc2c(CN3CCOCC3)cc(Cl)c3cccnc23)c1	-50.1%	?	4.47µM*	3.9%	3.16µM*	-0.3%
Cc1nnc(SCC(=O)NCC2CCCO2)n1Cc1ccccc1 (stereo not given)	12.6%	1.8%	·	·	·	2.9%
NC(=O)c1ccc(NC(=O)COC(=O)CCC(=O)c2ccc(Cl)cc2)cc1	22.8%	2.0%	12.8%	2.6%	-9.1%	10.8%
O=C(CCl)N(Cc1ccccc1)c1ccccc1	-58.8%	?	11.2µM*	0.1%	?	?
COc1cc2c(-c3ccc4[nH]ccc4c3)c(-c3ccc(C#N)cc3)oc(=O)c2cc1OC	-1.4%	?	·	28.5%	·	2.51µM*
O=C(NC(=S)Nc1ccc(Br)cc1)C1CCC1	10.5%	?	6.31µM*	-3.7%	7.94µM*	3.5%
O=S(=O)(c1ccc(Br)s1)N1CCNCC1	?	-18.6%	-11.2%	-1.5%	-1.5%	-3.9%
CCN(CC)c1ccc(NC2=C(Cl)C(=O)c3ccccc3C2=O)cc1	-19.9%	?	?	-2.3%	11.2µM*	-1.5%
CCNc1ncc2nc(-c3ccc(F)cc3)c(=O)n(CCc3ccccc3)c2n1	·	·	3.9%	·	-6.1%	·
Cc1ccc[n+](/C(=C\C(=C=[N-])C#N)C(=O)c2ccc(Cl)cc2)c1	-23.6%	1.4%	17.8µM*	-5.0%	?	2.1%
COC(=O)c1ccc2nc(NC(=O)C3CC3)sc2c1	?	?	8.91µM*	15.9%	?	1.4%
Cc1cn(C2CC3OCC(NC(=O)C(Cc4ccccc4)NC(=O)OC(C)(C)C)C3O2)c(=O)[nH]c1=O (stereo not given)	·	·	-8.3%	·	-7.9%	·
SMILES	a7 integrin act	Chronic BCR inh	RORgamma inh	Mito fusion yeast	Gal4-VP16 FLuc	uPA surface inh
Nc1ncnc2c1ncn2[C@@H]1O[C@H](C(=O)N2CCN(CC(=O)Nc3cccc4c3CNC4=O)CC2)[C@@H](O)[C@H]1O	·	·	-12.5%	·	-1.1%	·
CCCCOC(=O)c1ccc(NC(C)=O)cc1	-1.0%	?	1.9%	5.6%	14.1%	-5.0%
COc1ccccc1-c1nnc(NC(=O)c2ccc(S(=O)(=O)N3CCCC3)cc2)o1	-45.5%	?	0.708µM*	0.3%	0.891µM*	?
COc1cc(OC)cc(-c2sc3ccccc3c(=O)c2I)c1	·	·	43.0%	·	-7.2%	·
Nc1ccccc1N=c1ssnc1Cl	14.3%	?	-40.1%	5.4%	-20.4%	3.2%
O=C(Oc1ccccc1)N1CCC2(CC1)CCN(c1ncccn1)CC2	·	·	-18.5%	·	-7.4%	·
Cc1ccsc1C(=O)Nc1nnc(-c2ccco2)o1	-36.1%	?	0.282µM*	14.5%	?	-3.0%
CN1CCN(Cc2nc3ccccc3c(=O)n2Cc2nc(-c3ccc([N+](=O)[O-])cc3)cs2)CC1	-51.2%	?	7.94µM*	-9.3%	17.8µM*	-18.6%
COc1ccc(N2CCN(C(=O)CCCn3c(=S)[nH]c4cc5c(cc4c3=O)OCO5)CC2)cc1	-12.4%	0.0%	7.08µM*	-4.4%	?	-1.1%
Cc1ccccc1-c1n[nH]c(=S)n1Cc1ccccc1	9.4%	-0.9%	2.0%	-3.1%	-2.7%	0.9%
CCOC(=O)CCCCCC(=O)Nc1ccc2c(c1)C(=O)N([C@@H](C)CO)C[C@H](C)[C@H](CN(C)C(=O)NC(C)C)OCCCC[C@H](C)O2	-3.1%	·	·	·	·	·
Cc1ccc(NC(=O)c2nc[nH]c2C(=O)NCCN(CCNC(=O)c2[nH]cnc2C(=O)Nc2ccc(C)cc2)CCNC(=O)c2[nH]cnc2C(=O)Nc2ccc(C)cc2)cc1	-9.0%	5.5%	·	·	·	4.9%
CCCCCc1cc(=O)oc2c(C(CCN(CC)CC)c3ccc(OC)cc3)c(OC)cc(OC)c12 (stereo not given)	-1.9%	?	?	-37.3%	8.91µM*	?
FC(F)(F)c1cc(NC(=S)Nc2ccc3ccccc3c2)cc(C(F)(F)F)c1	·	·	?	·	14.1µM*	·
CC(Oc1ccc(F)cc1F)C(=O)NNC(=S)NCC1CCCO1 (stereo not given)	-13.4%	-0.2%	11.2µM*	-8.0%	?	3.7%
CC(=O)C1=C(C)NC(SCC(N)=O)=C(C#N)C1CC(C)C (stereo not given)	7.5%	?	0.5%	7.4%	1.7%	2.6%
S=C(Nc1ccccn1)NC1CCCC1	-19.8%	-10.1%	-26.9%	-13.8%	-8.5%	-18.8%
Cc1occc1C(=O)N/N=C/c1ccc(N(C)C)cc1	-22.6%	?	10µM*	-5.7%	?	-3.4%
COc1cc(OC)cc(C(=O)NC(=S)N(Cc2ccccc2)C(C)C)c1	-31.4%	-5.1%	0.501µM*	4.7%	0.891µM*	-2.8%
